From PubChem BioAssay (NCI) come the findings set out here.

Compounds without any hit were thinned out: in the full panel of roughly 79,000, 15% have a hit. A number with no mark means an inactive call. The source made the active and inactive calls. No stated cut-off is given here; in the data, active means growth inhibition above about 70%; inactive means the rest.

Experiment [1] in a line: NCI Yeast Anticancer Drug Screen. Data for the rad50 strain (AID 155).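 Further: 0% = growth of vehicle-only cultures of the same strain.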 The conditions noted are these: S. cerevisiae rad50 strain growth inhibition, active compounds read high. The method in brief:
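Genetically altered yeast (DNA repair pathway); compound treatment; growth inhibition vs vehicle ctrl.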

A short description of experiment [2]: NCI Yeast Anticancer Drug Screen. Data for the mec2-1 strain (AID 157). The conditions noted are these: S. cerevisiae mec2-1 strain, active compounds read high. The method in brief:
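Readout is yeast growth inhibition, normalised to vehicle-treated controls, in the mec2-1 strain exposed to compound.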

Experiment [3] in a line: NCI Yeast Anticancer Drug Screen. Data for the sgs1 mgt1 strain (AID 161).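 Further: 0% = growth of cultures given vehicle only.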 The conditions noted are these: S. cerevisiae sgs1 mgt1 strain, active compounds read high. The method in brief: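 Percent growth inhibition was derived by comparing compound-exposed mutant yeast with vehicle-exposed cultures. The strain carries alterations in DNA damage repair.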
Experiment [4] is described as follows: NCI Yeast Anticancer Drug Screen. Data for the cln2 rad14 strain (AID 165).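 Further: 0% = growth equal to vehicle treated cultures.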 The conditions noted are these: S. cerevisiae cln2 rad14 strain, active compounds read high. The method in brief:
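Relative to vehicle controls, growth inhibition of compound-treated cln2 rad14 yeast was recorded.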

A short description of experiment [5]: NCI Yeast Anticancer Drug Screen. Data for the bub3 strain (AID 167). The following applies: S. cerevisiae bub3 mutant strain, active compounds read high. The method in brief: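 Yeast carrying a defined mutation is treated with each compound, and growth is compared with that of vehicle-exposed cells to give inhibition.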
Experiment [6] can be described thus: NCI Yeast Anticancer Drug Screen. Data for the mlh1 rad18 strain (AID 175). The following applies: S. cerevisiae mlh1 rad18 strain growth inhibition, active compounds read high. The method in brief:
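Test agents were incubated with a yeast strain of defined genotype (DNA damage repair defect). Inhibition of growth was derived by comparison with vehicle-exposed cultures.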

Setting [7] is: at 5.0 µM (retest, dose inferred, filed as 0.5).
Setting [8] is: at 50.0 µM (retest, dose inferred, filed as 5.0).

Consider `O=[N+]([O-])CCc1ccco1`, for which the growth inhibition in experiment [1] (setting [7]) was 3%; in experiment [1] (setting [8]) it was 0%; in experiment [1] (at 50.0 µM) it was 74.8% (active); in experiment [2] (setting [7]) it was 1%; in experiment [2] (setting [8]) it was -1%; in experiment [2] (at 50.0 µM), 73.2% (active). For the same compound, the growth inhibition is 2% in experiment [3] (setting [7]); 2% in experiment [3] (setting [8]); 47.4% in experiment [3] (at 50.0 µM); 3% in experiment [4] (setting [7]); 0% in experiment [4] (setting [8]); 56.2% in experiment [4] (at 50.0 µM). For the same compound, the growth inhibition in experiment [5] (setting [7]) was 4%; in experiment [5] (setting [8]), -4%; in experiment [5] (at 50.0 µM), 95.2% (active); in experiment [6] (setting [7]), 0%; in experiment [6] (setting [8]), -1%; in experiment [6] (at 50.0 µM), 44.1%.

With `CN1CCC(/C=C/c2cccc3ccccc23)CN1` (stereo not given) (tested in a mixture with another compound), the growth inhibition in experiment [1] (setting [7]) is 1%; in experiment [1] (setting [8]), 93% (active); in experiment [1] (at 50.0 µM) it was 71.5% (active); in experiment [2] (setting [7]), 18%; in experiment [2] (setting [8]), 71% (active); in experiment [2] (at 50.0 µM) it was 71.3% (active). The growth inhibition was -1% in experiment [3] (setting [7]); 91% (active) in experiment [3] (setting [8]); 79.3% (active) in experiment [3] (at 50.0 µM); 3% in experiment [4] (setting [7]); 27% in experiment [4] (setting [8]); 23.2% in experiment [4] (at 50.0 µM). The growth inhibition is -4% in experiment [5] (setting [7]); 52% in experiment [5] (setting [8]); 35.9% in experiment [5] (at 50.0 µM); -1% in experiment [6] (setting [7]); 95% (active) in experiment [6] (setting [8]); 81.3% (active) in experiment [6] (at 50.0 µM).

For `Cn1c(=S)c2[nH]c(SCCN3CCOCC3)nc2n(C)c1=O`, the growth inhibition in experiment [1] (setting [7]) was 18%; in experiment [1] (setting [8]) it was 81% (active); in experiment [1] (at 50.0 µM), 98.5% (active); in experiment [2] (setting [7]), 20%; in experiment [2] (setting [8]), 70% (active); in experiment [2] (at 50.0 µM) it was 99.5% (active). For the same compound, the growth inhibition is 31% in experiment [3] (setting [7]); 72% (active) in experiment [3] (setting [8]); 99.4% (active) in experiment [3] (at 50.0 µM); 3% in experiment [4] (setting [7]); 59% in experiment [4] (setting [8]); 61% in experiment [4] (at 50.0 µM). Also, the growth inhibition in experiment [5] (setting [7]) is 30%; in experiment [5] (setting [8]), 83% (active); in experiment [5] (at 50.0 µM), 99% (active); in experiment [6] (setting [7]), 15%; in experiment [6] (setting [8]), 90% (active); in experiment [6] (at 50.0 µM) it was 98.7% (active).

Take `CC(C)[CH2][Ge]([Cl])([Cl])[Cl]`: the growth inhibition in experiment [1] (setting [7]) is 1%; in experiment [1] (setting [8]), -8%; in experiment [1] (at 50.0 µM) it was 98.5% (active); in experiment [2] (setting [7]), 2%; in experiment [2] (setting [8]), -2%; in experiment [2] (at 50.0 µM) it was 98.8% (active). For the same compound, the growth inhibition was 3% in experiment [3] (setting [7]); -15% in experiment [3] (setting [8]); 98.7% (active) in experiment [3] (at 50.0 µM); -2% in experiment [4] (setting [7]); -14% in experiment [4] (setting [8]); 98.5% (active) in experiment [4] (at 50.0 µM). For the same compound, the growth inhibition in experiment [5] (setting [7]) was 3%; in experiment [5] (setting [8]), -3%; in experiment [5] (at 50.0 µM), 99% (active); in experiment [6] (setting [7]), 1%; in experiment [6] (setting [8]), 1%; in experiment [6] (at 50.0 µM) it was 99% (active).

In the case of `Cn1cnc([N+](=O)[O-])c1Sc1nnnn1-c1ccccc1`, the growth inhibition was 53% in experiment [1] (setting [7]); 86% (active) in experiment [1] (setting [8]); 82% (active) in experiment [1] (at 50.0 µM); 29% in experiment [2] (setting [7]); 70% (active) in experiment [2] (setting [8]); 75.8% (active) in experiment [2] (at 50.0 µM). Moreover, the growth inhibition is 47% in experiment [3] (setting [7]); 71% (active) in experiment [3] (setting [8]); 68.7% in experiment [3] (at 50.0 µM); 32% in experiment [4] (setting [7]); 51% in experiment [4] (setting [8]); 36.1% in experiment [4] (at 50.0 µM). Also, the growth inhibition in experiment [5] (setting [7]) is 42%; in experiment [5] (setting [8]), 75% (active); in experiment [5] (at 50.0 µM), 80.8% (active); in experiment [6] (setting [7]), 60%; in experiment [6] (setting [8]), 91% (active); in experiment [6] (at 50.0 µM) it was 80.5% (active).

Turning to `O=[N+]([O-])c1ccc(C2=C[P+](c3ccccc3)(c3ccccc3)C=C(c3ccccc3)O2)cc1`, the growth inhibition in experiment [1] (setting [7]) was 29%; in experiment [1] (setting [8]) it was 97% (active); in experiment [1] (at 50.0 µM), 91% (active); in experiment [2] (setting [7]), 21%; in experiment [2] (setting [8]), 98% (active); in experiment [2] (at 50.0 µM) it was 90.4% (active). Also, the growth inhibition in experiment [3] (setting [7]) was 18%; in experiment [3] (setting [8]), 99% (active); in experiment [3] (at 50.0 µM), 85.2% (active); in experiment [4] (setting [7]), 30%; in experiment [4] (setting [8]) it was 98% (active); in experiment [4] (at 50.0 µM), 86.4% (active). Moreover, the growth inhibition in experiment [5] (setting [7]) was 45%; in experiment [5] (setting [8]), 98% (active); in experiment [5] (at 50.0 µM), 92.2% (active); in experiment [6] (setting [7]), 22%; in experiment [6] (setting [8]) it was 97% (active); in experiment [6] (at 50.0 µM), 92.2% (active).

Consider `COC(=O)c1cc(=O)n(-c2ccccc2C(F)(F)F)c(SC)n1`, for which the growth inhibition was 24% in experiment [1] (setting [7]); 91% (active) in experiment [1] (setting [8]); 99.2% (active) in experiment [1] (at 50.0 µM); 14% in experiment [2] (setting [7]); 92% (active) in experiment [2] (setting [8]); 99.5% (active) in experiment [2] (at 50.0 µM). Moreover, the growth inhibition in experiment [3] (setting [7]) is 43%; in experiment [3] (setting [8]), 94% (active); in experiment [3] (at 50.0 µM), 99.5% (active); in experiment [4] (setting [7]), 14%; in experiment [4] (setting [8]), 87% (active); in experiment [4] (at 50.0 µM), 96.8% (active). The growth inhibition is 7% in experiment [5] (setting [7]); 89% (active) in experiment [5] (setting [8]); 99.5% (active) in experiment [5] (at 50.0 µM); 39% in experiment [6] (setting [7]); 95% (active) in experiment [6] (setting [8]); 99.5% (active) in experiment [6] (at 50.0 µM).

As for `C=C(CN(C)C)C(=O)c1ccccc1C`, the growth inhibition in experiment [1] (setting [7]) is -2%; in experiment [1] (setting [8]), 65%; in experiment [1] (at 50.0 µM), 87.6% (active); in experiment [2] (setting [7]) it was -8%; in experiment [2] (setting [8]) it was 88% (active); in experiment [2] (at 50.0 µM), 78.7% (active). For the same compound, the growth inhibition in experiment [3] (setting [7]) is 13%; in experiment [3] (setting [8]), 86% (active); in experiment [3] (at 50.0 µM) it was 85% (active); in experiment [4] (setting [7]), -17%; in experiment [4] (setting [8]), 45%; in experiment [4] (at 50.0 µM), 65.8%. The growth inhibition was -11% in experiment [5] (setting [7]); 89% (active) in experiment [5] (setting [8]); 91.1% (active) in experiment [5] (at 50.0 µM); -4% in experiment [6] (setting [7]); 97% (active) in experiment [6] (setting [8]); 97% (active) in experiment [6] (at 50.0 µM).

For `C[C@]12C[C@H](c3ccccc3)Nc3ccccc3N1C(c1ccccc1)=NO2`, the growth inhibition in experiment [1] (setting [7]) was 0%; in experiment [1] (setting [8]), 83% (active); in experiment [1] (at 50.0 µM), 64.5%; in experiment [2] (setting [7]) it was -13%; in experiment [2] (setting [8]), 80% (active); in experiment [2] (at 50.0 µM), 59.7%. Further, the growth inhibition in experiment [3] (setting [7]) was 21%; in experiment [3] (setting [8]), 80% (active); in experiment [3] (at 50.0 µM), 81.5% (active); in experiment [4] (setting [7]) it was 9%; in experiment [4] (setting [8]), 74% (active); in experiment [4] (at 50.0 µM), 54.4%. Also, the growth inhibition is 6% in experiment [5] (setting [7]); 87% (active) in experiment [5] (setting [8]); 67.4% in experiment [5] (at 50.0 µM); -8% in experiment [6] (setting [7]); 88% (active) in experiment [6] (setting [8]); 71% (active) in experiment [6] (at 50.0 µM).

In the case of `Clc1nc2cc3nc(Cl)c(Cl)nc3cc2nc1Cl`, the growth inhibition in experiment [1] (setting [7]) was 18%; in experiment [1] (setting [8]), 71% (active); in experiment [1] (at 50.0 µM) it was 21.2%; in experiment [2] (setting [7]), 24%; in experiment [2] (setting [8]), 93% (active); in experiment [2] (at 50.0 µM) it was 16.3%. Also, the growth inhibition was 14% in experiment [3] (setting [7]); 24% in experiment [3] (setting [8]); 36.4% in experiment [3] (at 50.0 µM); 26% in experiment [4] (setting [7]); 23% in experiment [4] (setting [8]); 30.1% in experiment [4] (at 50.0 µM). For the same compound, the growth inhibition in experiment [5] (setting [7]) was 17%; in experiment [5] (setting [8]), 30%; in experiment [5] (at 50.0 µM), 15.6%; in experiment [6] (setting [7]) it was 29%; in experiment [6] (setting [8]) it was 91% (active); in experiment [6] (at 50.0 µM), -1.2%.
